# A selection: hits, their analogues and other compounds. The true share with any hit is near 3.9%.
# UBC9 SUMO inh: blocks human SUMOylation mediated by UBC9; HTRF SUMOylation assay, SAE1/SAE2 + UBC9, in vitro; inhibition, % at 35 µM; hit rate 0.36% among 290,000; in the data active means inhibition above about 50%, passing the limit was not always enough; inconclusive means no clear call, values can overlap the other calls
# Target sequence (P63279 whole entry, looked up): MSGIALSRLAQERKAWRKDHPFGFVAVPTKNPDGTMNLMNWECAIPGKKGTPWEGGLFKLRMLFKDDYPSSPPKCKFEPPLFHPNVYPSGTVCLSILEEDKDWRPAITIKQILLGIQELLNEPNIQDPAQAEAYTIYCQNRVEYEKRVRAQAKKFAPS
# ALR H2O2 inh: blocks human ALR sulfhydryl oxidase activity; AID 485317; hit rate 3.8% among 290,000; P55789; inhibition, % (no concentration beside the values); purified ALR, DTT oxidation, H2O2 HRP-luminol luminescence;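 active means mean replicate inhibition above about 79%, with every replicate also reaching it, limit read from the data; inconclusive means only one of the two criteria met; inactive means mean below limit and not every replicate reaching it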
# Target sequence (P55789 whole entry, looked up): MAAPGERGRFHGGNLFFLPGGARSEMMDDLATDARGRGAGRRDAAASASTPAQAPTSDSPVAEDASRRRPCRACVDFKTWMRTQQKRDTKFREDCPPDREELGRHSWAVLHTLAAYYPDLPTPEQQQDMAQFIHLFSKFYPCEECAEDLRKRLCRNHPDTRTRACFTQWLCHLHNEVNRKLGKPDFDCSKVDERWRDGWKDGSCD
# NTR1 agonist: NTR1 (human) agonism; P30989; NTR1-U2OS beta-arrestin-GFP spot imaging, agonist mode; activation, % at 20 µM; hit rate 0.17% among 330,000;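 active means activation at or above 40% of the spot to cytoplasm intensity ratio, with at least 20 cells analyzed; inconclusive means wells under 20 cells, flagged as cytotoxic or low count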;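 further: 0% = DMSO without peptide and 100% = 100 nM NTR1 peptide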
# H9c2 protect: modulators protecting cardiomyocytes from myocardial damage. H9c2 cardiomyocytes, H2O2 injury protection, ATPLite, 2 h. protection from H2O2 cell death, % at 20 µM. hit rate 0.63% among 360,000;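 active means compounds giving at least 50% protection of heart cells from peroxide-induced death in the single-dose screen, raw or plate-pattern-corrected value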;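 further: 0% = DMSO wells with peroxide and 100% = DMSO wells without peroxide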
# NTR1 ag confirm: NTR1 (human) agonism, confirmed | shares compounds with NTR1 agonist | NTR1-U2OS beta-arrestin-GFP translocation imaging | activation, % at 20 µM | hit rate 38% among 480 | AID 504550;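 active means mean activation at 20 µM of at least 40%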;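 further: 0% = DMSO without peptide and 100% = 100 nM NTR1 peptide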
# An asterisk follows results filed as active; ? = inconclusive; · = no result given.
SMILES,UBC9 SUMO inh,ALR H2O2 inh,NTR1 agonist,H9c2 protect,others
C/C(=C\c1ccc(N(C)C)cc1)[N+](=O)[O-],9.3,·,52.6*,-17.2,NTR1 ag confirm=72.8*
C/C(=N\Nc1ccccc1)c1c(O)n(C)c(=O)n(C)c1=O,3.5,99.2*,1.5,3.2,
COC(=O)CCCNC(=O)CN1CC(c2ccccc2)CC1=O (stereo unspecified),7.7,-3.6,0.3,5.5,
O=c1[nH]c(O)c(/C=C2/C=CC(c3cc(Cl)ccc3Cl)=N2)c(=O)[nH]1,·,3.0,46.2*,-16.5,
Cc1ccc(S(=O)(=O)N2Cc3ccccc3-n3nncc3C2)cc1,·,·,·,-17.0,
O=c1[nH]c2ccccc2n1C1CCN(CCCC(c2ccc(F)cc2)c2ccc(F)cc2)CC1,-11.2,·,43.3*,-23.5,NTR1 ag confirm=14.4
O=C1C(=O)c2ccccc2-c2ccccc21,100.2*,31.5,0.5,-33.3,
CCCCn1c(O)c(/C=N/NC(=O)c2ccncc2)c(=O)[nH]c1=S,7.8,98.8*,-0.1,-1.7,
N#CC1=C(N)Oc2c(c(=O)sc3ccccc23)C1c1ccncc1 (stereo unspecified),9.8,95.4*,1.1,5.9,
CCOc1ccc(C=C2C(=O)NC(=S)NC2=O)cc1OCC,·,·,·,-4.4,
O=C1NC(=O)C(=Cc2ccc(-c3ccc(Cl)cc3)o2)C(=O)N1,2.9,94.4*,40.7*,-9.1,
Oc1ccc(CC2CC3CCN2CC3)cc1O (stereo unspecified),17.7,99.1*,1.4,11.3,
CN1CCN(Cc2nc3ccccc3c(=O)[nH]2)CC1,3.4,-4.2,4.7,54.9*,
O=c1[nH]c(=O)n(Cc2ccco2)c(O)c1C=NCc1cccs1,24.7,-3.7,-1.1,53.7*,
COc1ccc(CCN(C)Cc2ccc(F)cc2F)cc1OC,-8.2,-23.6,-0.1,6.4,
O=c1[nH]c(CN2CCNCC2)nc2ccccc12,-5.8,17.2,1.8,43.6,
O=C1C(=O)c2cccc3cccc1c23,21.4,-2.4,14.2,17.1,
COc1cc2c(ccc3c4cc(OC)c(OC)cc4c[n+](C)c23)cc1O,·,·,·,-2.7,
O=c1[nH]c(=O)n(CCc2ccc(F)cc2)c(O)c1C=NCCCN1CCOCC1,-9.9,-1.9,-1.6,9.1,
O=C1NC(=O)C(=Cc2cn(CCOc3ccc4c(c3)OCO4)c3ccccc23)C(=O)N1,33.0,·,53.5*,18.0,NTR1 ag confirm=62.5*
CN1CCN(c2ccc(NC(=O)Oc3ccccc3)cc2)CC1,9.9,80.3*,-0.9,3.0,
CN1CCN(c2ccccc2N)CC1,-2.4,-13.3,-2.4,11.3,
CCN(CC)c1ccc(CNCCc2ccccc2F)cc1,-10.1,98.7*,1.1,-13.7,
CC(C)(C)c1ccc(O)c(N=Cc2c(O)ccc3ccccc23)c1,9.5,-39.3,-1.2,51.1*,
COCCNC(=O)c1c(NC(=O)c2ccc(Br)o2)n(Cc2ccccc2)c2nc3ccccc3nc12,98.7*,?,5.3,10.8,
SMILES,UBC9 SUMO inh,ALR H2O2 inh,NTR1 agonist,H9c2 protect,others
Cc1ccc(N2C(=O)NC(=O)/C(=C\C=C\c3ccco3)C2=O)cc1C,29.9,96.4*,·,46.5,
CCN1C(=O)/C(=C/c2ccc3c(c2)CCN3CCCCl)C(=O)NC1=S,25.1,98.1*,·,4.3,
O=C1NC(=O)N(Cc2ccc(F)cc2)C(=O)/C1=C/c1cccs1,18.7,?,52.6*,6.8,NTR1 ag confirm=45.3*
COc1ccc(C(CNC(=O)Cc2ccc(Cl)c(Cl)c2)N(C)C)cc1 (stereo unspecified),8.1,1.0,-1.3,4.0,
O=[N+]([O-])c1ccc(O)c([N+](=O)[O-])c1,·,-4.8,1.0,-13.9,
Cc1ccc2c(C)cccc2c1,·,·,·,3.4,
COc1ccc(Oc2cc(NC(=O)c3nn(C)cc3[N+](=O)[O-])cc([N+](=O)[O-])c2)cc1,-6.6,-3.6,60.6*,-25.6,NTR1 ag confirm=66.7*
CN1CCN(c2ccc(N)cc2Cl)CC1,-0.6,89.8*,0.9,3.0,
CCN1CCN(Cc2cc(Br)cc(Br)c2O)CC1,-6.0,98.6*,-1.1,-3.8,
CN1C(=O)N(C)C(=O)C2(Cc3c(ccc4ccccc34)N(C)C2)C1=O,48.0,98.8*,-1.2,-5.1,
Cc1cc(OC(=O)c2ccco2)c2c3c(c(=O)oc2c1)CCCC3,-0.2,57.5,3.4,-22.5,
Cc1ccc(C(=O)N[C@@H](C)CN2C3=NC[C@H](Cc4ccccc4)N3C[C@H]2Cc2ccc(O)cc2)cc1Br,-54.1,·,51.9*,·,NTR1 ag confirm=38.4
COc1cccc(-n2nc(C(=O)N3CCC4(CC3)OCCO4)c3ccccc3c2=O)c1,22.8,93.7*,-0.3,5.3,
COc1ccc(OC)c(-n2c(O)c(/C=C3\C=Nc4ccccc43)c(=O)[nH]c2=O)c1,19.3,59.8,5.8,23.7,
NC1=Nc2ccccc2Oc2ccccc21,3.3,-8.9,-0.8,4.9,
ClCCNc1nc2ccc(Cl)cc2[nH]1,1.7,98.0*,1.1,-7.0,
CC1(C)CN=C(NCc2ccccc2Cl)S1,1.1,-8.9,-1.1,1.0,
CN1CCc2nc(SCc3cccc(Br)c3)c(C#N)cc2C1,10.0,98.9*,6.0,9.6,
CN1C(=O)/C(=C\c2ccc(N3CCCCCC3)cc2)C(=O)NC1=S,11.4,-12.3,1.9,-2.6,
CSc1ccc(C(=O)C2CCCN(Cc3cccnc3)C2)cc1 (stereo unspecified),-0.6,-31.5,-1.5,-2.0,
Cc1ccc(/C=C2\C(=O)NC(=O)N(CCc3ccc(F)cc3)C2=O)o1,-1.9,6.2,3.9,-0.3,
O=C(O)C1Cc2ccccc2N2CCCC12 (stereo unspecified),8.5,92.5*,-1.0,-4.3,
COC(=O)C1=C(c2ccc3ccccc3c2)C[C@@H]2CC[C@H]1N2C(=O)N1CCC(O)CC1,·,-10.0,-1.3,-1.3,
COc1ccc(CCNCc2sccc2C)cc1OC,15.3,-2.0,0.7,5.6,
CCCCN1C(=O)/C(=C/c2ccc(N3CCCCCC3)cc2)C(=O)NC1=S,11.2,8.6,-1.3,·,
SMILES,UBC9 SUMO inh,ALR H2O2 inh,NTR1 agonist,H9c2 protect,others
CCOC(=O)c1ccc(NC(=O)N2C[C@@H]3C[C@@H](C2)c2cccc(=O)n2C3)cc1,22.5,-5.2,0.7,-2.3,
CN1CCN(c2c(N)c(=O)oc3ccccc23)CC1,0.2,98.7*,0.1,-2.0,
COc1ccc(CCNCc2c(OC)ccc3ccccc23)cc1,14.2,·,1.6,5.5,
O=C(c1ccc2c(c1)N(Cc1ccccc1)CCS2)N1CCC2(CC1)OCCO2,18.5,84.7*,0.4,0.5,
CCC(C)N1C(=O)/C(=C\c2cc3c4c(c2)CCCN4CCC3)C(=O)NC1=S (stereo unspecified),18.7,98.7*,4.0,6.4,
C=C1C(=O)O[C@@H]2C[C@@H](C)[C@@H]3C=CC(=O)[C@@]3(C)[C@@H](OC(=O)CC(=O)O[C@H]3[C@@H]4C(=C)C(=O)O[C@@H]4C[C@@H](C)[C@@H]4C=CC(=O)[C@]43C)[C@H]12,54.3*,6.1,-0.1,-9.7,
CCN(CC)c1ccc(C=C2C(=O)NC(=S)NC2=O)cc1,2.9,99.4*,70.9*,-3.0,NTR1 ag confirm=94.7*
